The antibiotic and cytotoxicity screens of Wong et al. (2023)
In all, about 39,000 compounds went through this assay and about 1,500 (3.8%) were called active. This excerpt belongs to a sample that is enriched for actives.

Test system: HSkMC (human skeletal muscle cells)
Experiment: cytotoxicity call (relative viability < 0.9)
Conditions: 10 µM

| SMILES | cytotoxicity call |
| --- | --- |
| C[C@@H]1CN([C@@H](C)CO)C(=O)c2cc(C#CC3(O)CCCC3)cnc2O[C@@H]1CN(C)C(=O)Cc1ccccc1 | inactive |
| C[C@H]1CN([C@@H](C)CO)C(=O)Cc2cc(NC(=O)Nc3ccc(C(F)(F)F)cc3)ccc2O[C@H]1CN(C)CC1CCCCC1 | active |
| COc1ccc(NC(=O)Nc2ccc3c(c2)C(=O)N([C@@H](C)CO)C[C@H](C)[C@H](CN(C)CC2CCCCC2)OCCCC[C@H](C)O3)cc1 | inactive |
| COc1ccc(-c2nc(N3CCOCC3)c3sc(CN(C)c4ncc(C(=O)NO)cn4)cc3n2)cn1 | active |
| Cc1[nH]c(=O)[nH]c(=O)c1S(=O)(=O)N1CCC[C@H](C(=O)NCCc2c[nH]c3ccc(F)cc23)C1 | inactive |
| C[C@@H]1CN([C@H](C)CO)C(=O)c2cc(NS(=O)(=O)c3ccccc3)ccc2O[C@H]1CN(C)Cc1ccc(Oc2ccccc2)cc1 | inactive |
| COc1ccc2c3c(n(c2c1)C)[C@H](CO)N(C[C@]13CCN(CC1)C(=O)c1cnccn1)C(=O)c1cnccn1 | inactive |
| COc1cccc(S(=O)(=O)Nc2ccc3c(c2)[C@H]2C[C@@H](CC(=O)NCc4ccccc4F)O[C@@H](CO)[C@H]2O3)c1 | inactive |
| C[C@@H]1CCCCO[C@H](CN(C)S(=O)(=O)c2ccc(Cl)cc2)[C@@H](C)CN([C@H](C)CO)C(=O)c2cc(NC(=O)Nc3ccc(C(F)(F)F)cc3)ccc2O1 | active |
| O=C(C[C@H]1CC[C@H]2[C@@H](COC[C@H](O)CN2C(=O)c2ccccc2)O1)N1CCOCC1 | inactive |
| C[C@@H]1CN([C@@H](C)CO)C(=O)c2cccc(NC(=O)C3CC3)c2O[C@@H]1CN(C)S(=O)(=O)c1ccc(F)cc1 | inactive |
| COc1ccc(CN(C)C[C@H]2OCCCC[C@H](C)Oc3ccc(NC(=O)Nc4ccc5c(c4)OCO5)cc3C(=O)N([C@@H](C)CO)C[C@H]2C)cc1 | inactive |
| Cc1ccc(S(=O)(=O)N(C)C[C@H]2Oc3ccc(NC(=O)Nc4ccc(C(F)(F)F)cc4)cc3CC(=O)N([C@@H](C)CO)C[C@H]2C)cc1 | active |
| CO[C@H]1O[C@H](CO)[C@@H](OC(=O)Nc2ccccc2-c2ccccc2)[C@H](OC(=O)Nc2ccc3c(c2)OCO3)[C@H]1OC(=O)Nc1ccc2c(c1)OCO2 | inactive |
| Cc1ccc(C(=O)Nc2ccc(S(=O)(=O)O)c3cc(S(=O)(=O)O)cc(S(=O)(=O)O)c23)cc1NC(=O)c1cccc(NC(=O)Nc2cccc(C(=O)Nc3cc(C(=O)Nc4ccc(S(=O)(=O)O)c5cc(S(=O)(=O)O)cc(S(=O)(=O)O)c45)ccc3C)c2)c1 | inactive |
| CC(C)[Si](C#CCCCC#N)(O[C@H](c1ccccc1)c1cn(Cc2cccc(Cl)c2)nn1)C(C)C | inactive |
| CO[C@@H]1CN(C)C(=O)c2ccc(NC(=O)NC(C)C)cc2OC[C@@H](C)N(Cc2ccc(-c3ccccn3)cc2)C[C@H]1C | inactive |
| C[C@@H]1CN([C@H](C)CO)C(=O)c2cc(NC(=O)Nc3ccc(C(F)(F)F)cc3)ccc2O[C@H]1CN(C)S(=O)(=O)c1ccc(Cl)cc1 | inactive |
| C[C@@H]1CN([C@H](C)CO)C(=O)CCCn2cc(nn2)CO[C@H]1CN(C)C(=O)Nc1ccc(N2CCN(C)CC2)cc1 | inactive |
| CC(C)(C)c1cc(CCC(=O)OCC(COC(=O)CCc2cc(C(C)(C)C)c(O)c(C(C)(C)C)c2)(COC(=O)CCc2cc(C(C)(C)C)c(O)c(C(C)(C)C)c2)COC(=O)CCc2cc(C(C)(C)C)c(O)c(C(C)(C)C)c2)cc(C(C)(C)C)c1O | inactive |
| C=CCOC(=O)[C@H]1[C@@H]2C(=O)O[C@@H](c3ccccc3)[C@@H](c3ccccc3)N2[C@@H](c2ccc(OCCOC(=O)[C@H]3C[C@H]4C(=O)N[C@@H](Cc5ccccc5)C(=O)N4[C@H]3c3cccc(OCCO)c3)cc2)[C@]12C(=O)Nc1ccccc12 | inactive |
| CNC[C@H]1OCCCC[C@@H](C)Oc2ccc(NS(=O)(=O)c3cn(C)cn3)cc2C(=O)N([C@@H](C)CO)C[C@@H]1C | inactive |
| C[C@H]1CN([C@@H](C)CO)C(=O)c2cccc(NC(=O)c3ccc(-c4nccs4)cc3)c2O[C@@H]1CN(C)Cc1ccc(C(F)(F)F)cc1 | active |

| SMILES | cytotoxicity call |
| --- | --- |
| C[C@@H]1CN([C@H](C)CO)C(=O)Cc2cc(NC(=O)CCCCCC(=O)Nc3ccccc3N)ccc2O[C@@H]1CN(C)C(=O)Nc1ccc(F)cc1 | inactive |
| CN1CCN(C(=O)C[C@@H]2CC[C@@H]3[C@H](COC[C@H](O)CN3C(=O)C3CCCC3)O2)CC1 | inactive |
| Cn1cc(-c2[nH]c3cc(NC(=O)[C@H](N)C4CCCCC4)cc4c3c2C=NNC4=O)cn1 | active |
| C[C@@H]1CN([C@H](C)CO)C(=O)Cc2cc(NC(=O)Nc3cccc4ccccc34)ccc2O[C@H]1CN(C)CC1CCCCC1 | inactive |
| C[C@@H]1CN([C@@H](C)CO)C(=O)c2cc(NC(=O)Nc3ccc(C(F)(F)F)cc3)ccc2O[C@@H](C)CCCCO[C@H]1CN(C)Cc1ccc2c(c1)OCO2 | active |
| C(=N\c1ccccc1)/c1ccc(Oc2ccccc2)cc1 | inactive |
| Cc1noc(C)c1NC(=O)Nc1ccc2c(c1)C(=O)N([C@@H](C)CO)C[C@H](C)[C@H](CN(C)C(=O)Nc1ccc(F)cc1)OCCCC[C@H](C)O2 | inactive |
| C[C@H]1CN([C@@H](C)CO)S(=O)(=O)c2ccc(C#Cc3cccc(F)c3)cc2O[C@@H]1CN(C)S(=O)(=O)c1cn(C)cn1 | inactive |
| COc1cccc(C#Cc2ccc([C@H]3[C@H](CO)N4C(=O)CN(S(=O)(=O)c5ccccc5C)C[C@@H]34)cc2)c1 | inactive |
| COc1ccc(CN(C)C[C@H]2Oc3ccc(NC(=O)Nc4ccc(C(F)(F)F)cc4)cc3C(=O)N([C@H](C)CO)C[C@H]2C)cc1 | inactive |
| COc1ccc(NC(=O)Nc2ccc3c(c2)C(=O)N([C@H](C)CO)C[C@@H](C)[C@@H](CN(C)Cc2ccc4c(c2)OCO4)OCCCC[C@@H](C)O3)cc1 | inactive |
| C[C@@H]1CCCCO[C@H](CN(C)C(=O)Nc2ccc3c(c2)OCO3)[C@@H](C)CN([C@@H](C)CO)C(=O)c2cc(NC(=O)CCC(F)(F)F)ccc2O1 | inactive |
| COc1ccc(C#Cc2ccc3c(c2)[C@@]2(C(=O)N3C(=O)N[C@@H](C)c3ccccc3)[C@H](c3ccc(OCCO)cc3)N3[C@H](c4ccccc4)[C@H](c4ccccc4)OC(=O)[C@H]3[C@@H]2C(=O)O)cc1 | active |
| COc1ccc(S(=O)(=O)Nc2ccc3c(c2)C(=O)N([C@H](C)CO)C[C@H](C)[C@H](CN(C)S(C)(=O)=O)OCCCC[C@H](C)O3)cc1 | inactive |
| C[C@@H]1CN([C@@H](C)CO)C(=O)c2cc(NC(=O)Nc3ccc(C(F)(F)F)cc3)ccc2O[C@@H](C)CCCCO[C@@H]1CN(C)S(=O)(=O)c1cccs1 | inactive |
| C[C@H]1CN([C@@H](C)CO)C(=O)Cc2cc(NC(=O)Cc3ccccc3)ccc2O[C@@H]1CN(C)S(=O)(=O)c1cn(C)cn1 | inactive |
| COc1ccc(CN(C)C[C@H]2Oc3c(NC(=O)C4CCOCC4)cccc3C(=O)N([C@@H](C)CO)C[C@@H]2C)cc1 | inactive |
| COc1ccc(NC(=O)N(C)C[C@H]2OCCCC[C@@H](C)Oc3ccc(NC(=O)C4CCCCC4)cc3C(=O)N([C@@H](C)CO)C[C@H]2C)cc1 | inactive |
| Cc1c(C(=O)Nc2ccc(Oc3ccnc4cc(OCC(C)(C)O)ccc34)c(F)c2)c(=O)n(-c2ccccc2)n1C | active |
| CC(C)(C)c1cc(C(=O)NN)no1 | inactive |
| C[C@@H]1CN([C@@H](C)CO)C(=O)c2cccc(NC(=O)Nc3ccccc3)c2O[C@H]1CN(C)Cc1ccc(C(=O)Nc2ccccc2N)cc1 | inactive |
| C[C@@H]1CN([C@@H](C)CO)C(=O)Cc2cc(NC(=O)Cc3cn(C)c4ccccc34)ccc2O[C@H]1CN(C)Cc1ccc(Cl)c(Cl)c1 | inactive |
| C[C@@H]1CC[C@@]2(OC1)O[C@H]1C[C@H]3[C@H]4C[C@@H](O)[C@H]5C[C@@H](O[C@@H]6O[C@H](CO)[C@H](O[C@@H]7O[C@H](CO)[C@@H](O)[C@H](O[C@@H]8OC[C@@H](O)[C@H](O)[C@H]8O)[C@H]7O[C@@H]7O[C@H](CO)[C@@H](O)[C@H](O)[C@H]7O)[C@H](O)[C@H]6O)[C@H](O)C[C@]5(C)[C@@H]4CC[C@]3(C)[C@H]1[C@@H]2C | inactive |

| SMILES | cytotoxicity call |
| --- | --- |
| COc1ccc(S(=O)(=O)Nc2ccc3c(c2)C(=O)N([C@H](C)CO)C[C@H](C)[C@H](CN(C)S(=O)(=O)c2cn(C)cn2)OCCCC[C@H](C)O3)cc1 | inactive |
| C[C@@H]1CCCCO[C@H](CN(C)CC2CCCCC2)[C@H](C)CN([C@@H](C)CO)C(=O)c2cc(NC(=O)Nc3ccc(F)cc3)ccc2O1 | inactive |
| C[C@@H]1CCCCO[C@H](CN(C)Cc2ccc(C(F)(F)F)cc2)[C@H](C)CN([C@@H](C)CO)C(=O)c2cc(NS(=O)(=O)c3ccc(Cl)cc3)ccc2O1 | active |
| COc1ccc(NC(=O)N(C)C[C@H]2OCCCC[C@H](C)Oc3ccc(NS(=O)(=O)c4ccc(C)cc4)cc3C(=O)N([C@@H](C)CO)C[C@H]2C)cc1 | inactive |
| C[C@@H]1CN([C@H](C)CO)C(=O)Cc2cc(NC(=O)Nc3cccc4ccccc34)ccc2O[C@H]1CN(C)Cc1ccc(-c2ccccc2)cc1 | inactive |
| COc1ccc(S(=O)(=O)N[C@H]2C=C[C@@H](CC(=O)N3CCN(c4ccccc4)CC3)O[C@@H]2CO)cc1 | inactive |
| NC(=O)c1nc2c(s1)CCNCC2 | inactive |
| COc1cc(Nc2ncc(F)c(Nc3ccc4c(n3)N(COP(=O)(O)O)C(=O)C(C)(C)O4)n2)cc(OC)c1OC | active |
| C[C@H]1CCCCO[C@H](CN(C)Cc2ccc(Cl)c(Cl)c2)[C@@H](C)CN([C@@H](C)CO)C(=O)c2cc(NC(=O)c3ccccc3)ccc2O1 | active |
| COc1cccc(S(=O)(=O)N(C)C[C@@H]2Oc3cc(Br)ccc3S(=O)(=O)N([C@@H](C)CO)C[C@@H]2C)c1 | inactive |
| Cc1ccc(S(=O)(=O)Nc2ccc3c(c2)CC(=O)N([C@@H](C)CO)C[C@H](C)[C@@H](CN(C)Cc2ccc(Oc4ccccc4)cc2)O3)cc1 | active |
| C[C@@H]1CN([C@@H](C)CO)C(=O)c2cccc(NC(=O)c3cnccn3)c2O[C@@H]1CN(C)S(=O)(=O)c1ccc(Cl)cc1 | inactive |
| CCC(=O)OCC(=O)C1(OC(=O)CC)C(C)CC2C3CCC4=CC(=O)C=CC4(C)C3(Cl)C(O)CC21C (configuration not stated) | inactive |
| Cc1nnn2c1COC[C@H](CNCC(C)C)C2 | inactive |
| COc1ccc(NC(=O)N(C)C[C@H]2Oc3c(NC(=O)c4cnccn4)cccc3C(=O)N([C@@H](C)CO)C[C@H]2C)cc1 | inactive |
| CCCNC(=O)Nc1ccc2c(c1)OC[C@@H](C)N(C(=O)C1CCOCC1)C[C@@H](C)[C@@H](OC)CN(C)C2=O | inactive |
| C[C@H]1CN([C@@H](C)CO)S(=O)(=O)c2ccc(-c3cccnc3)cc2O[C@@H]1CN(C)C(=O)c1cccc(F)c1 | inactive |
| C[C@@H]1CN([C@@H](C)CO)C(=O)c2ccccc2-c2ccccc2CO[C@H]1CN(C)C(=O)N[C@H](C)c1ccccc1 | inactive |
| C[C@@H]1CCCCO[C@H](CN(C)CC2CC2)[C@@H](C)CN([C@H](C)CO)C(=O)c2cc(NC(=O)CCC(F)(F)F)ccc2O1 | inactive |
| COc1ccc2c3c([nH]c2c1)[C@@H](CO)N(C[C@]13CCN(CC1)Cc1cc(on1)-c1ccccc1)C(=O)Nc1ccc(cc1)F | active |
| C[C@@H]1CN([C@@H](C)CO)C(=O)c2cc(NC(=O)NC3CCCCC3)ccc2O[C@@H](C)CCCCO[C@H]1CN(C)Cc1ccc(C(F)(F)F)cc1 | inactive |
